Screening data (PubChem)
A selection: hits, their analogues and other compounds. The true share with any hit is near 21%.
DRD3 antagonist: qHTS of D3 Dopamine Receptor Antagonist: qHTS | D(3) dopamine receptor (Homo sapiens), P35462 | D3R cells, DiscoveRx beta-arrestin luminescence, antagonist mode; active compounds read low | max response, negative = inhibition, % | 360,000 tested, 2.5% active; in the data active = max response below about -50%; inconclusive = no clear call, values can overlap the other calls; also: % is scaled to controls: 0 for no effect and ±100 for the full control effect
Target sequence (P35462 whole entry, looked up): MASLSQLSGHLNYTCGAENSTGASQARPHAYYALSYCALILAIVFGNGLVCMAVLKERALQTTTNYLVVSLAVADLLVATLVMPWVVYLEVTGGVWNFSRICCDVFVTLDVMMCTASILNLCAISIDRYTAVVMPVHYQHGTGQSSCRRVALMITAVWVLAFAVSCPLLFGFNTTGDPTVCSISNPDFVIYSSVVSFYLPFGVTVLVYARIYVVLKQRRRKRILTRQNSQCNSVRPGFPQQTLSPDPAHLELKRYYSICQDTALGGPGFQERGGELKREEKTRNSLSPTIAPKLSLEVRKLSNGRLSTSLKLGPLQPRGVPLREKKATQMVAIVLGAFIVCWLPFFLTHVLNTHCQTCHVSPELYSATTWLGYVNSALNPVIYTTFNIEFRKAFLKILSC
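Cells plated overnight at 1500 cells/well, then exposed to library compounds with dopamine controls for 90 minutes at 37 degrees C. DiscoveRx reagent added for 30–60 minutes at room temperature; luminescence read, quantitative HTS format.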
IL-1B inflam inh: qHTS for Inhibitors of Inflammasome Signaling: IL-1-beta AlphaLISA Primary Screen. THP-1 LPS/ATP IL-1B secretion, AlphaLISA, 16 h; active compounds read low. activity change, % at 57.5 µM. 360,000 tested, 4.7% active. AID 743279, 2014; in the data active = activity change below about -50%; inconclusive = mostly about -30% to -49%; also: % is scaled to controls: 0 for no effect and ±100 for the full control effect
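Secreted IL-1B measured by AlphaLISA bead assay after 16 h compound exposure of THP-1 cells; compounds (final up to 57.5 uM) added 1 h before LPS (250 ng/mL) and ATP (1.25 mM) stimulation; lower signal means less secretion.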
ClpP mod: qHTS Assay for Activators of ClpP; Potency, µM (highest dose often 57.5 µM), inactives show at the highest dose activity change, negative = active; AID 651965, 2013; 340,000 tested, 1.9% active; ATP-dependent Clp protease proteolytic subunit (Bacillus subtilis (strain 168)), P80244; purified B. subtilis ClpP, FRET peptide cleavage, 20 min; active = well fitted falling curve with a large enough effect; inconclusive = small, poorly fitted or top-dose-only effect; inactive = no such curve, though single readings can be large or run the other way; also: potency is read from the fitted curve at half-maximal effect; the source files actives as falling curves though it sought activators and does not explain the sign; nearly all actives have a fitted effect of over 65% in size
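FRET quenching reversal measured ClpP activation: 10 microg/mL B. subtilis ClpP at pH 8 with the FRET-FV decapeptide, read at 430 nm after 320 nm excitation. The 20-min minus 0-min signal was scaled between DMSO/no-enzyme wells and ADEP (5.8 microM final).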
TDP1 cell noCPT: qHTS for Inhibitors of human tyrosyl-DNA phosphodiesterase 1 (TDP1): qHTS in cells in absence of CPT. Potency, µM (top dose mostly 46.2 µM), inactives show top-dose activity change, negative = growth inhibition, most hits filed as inhibitors. AID 686978, 2013. DT40 Tdp1-/- hTDP1 cells, no CPT, ATP luminescence, 48 h. 420,000 tested, 15% active; also: potency is read from the fitted curve at half-maximal effect; % is scaled to controls: 0 for no effect and ±100 for the full control effect; nearly all actives have a fitted effect of over 55% in size
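Seeded 400 DT40-hTDP1 cells/well (vehicle DMSO, no 20 nM CPT); pinned compounds; ≥48 hr at 37 °C; CellTiter-Glo luminescence as viability measure.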
D3 ag: qHTS of D3 Dopamine Receptor Agonist: qHTS; max activation, %; AID 652048, 2013; D3R DiscoveRx beta-arrestin cells, luminescence, 90 min; 410,000 tested, 0.58% active; in the data active = max activation above about 30%; also: 0% is about no effect
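Agonist-mode cell screen: cells plated at 1500/well and incubated overnight at 37 °C, then exposed to library compounds for 90 min at 37 °C. Detection reagent was added for 30–60 min at room temperature, and luminescence was read.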
TDP1 cell CPT: qHTS for Inhibitors of human tyrosyl-DNA phosphodiesterase 1 (TDP1): qHTS in cells in presence of CPT; chicken DT40 Tdp1-/-;hTDP1 cells + 20 nM CPT, ATP luminescence, 48 h; Potency, µM (doses to about 46.2 µM), without a hit: at the top dose activity change, negative = growth inhibition, actives largely listed as inhibitors; 420,000 tested, 12% active; AID 686979, 2013; also: potency is read from the fitted curve at half-maximal effect; % is scaled to controls: 0 for no effect and ±100 for the full control effect; nearly all actives have a fitted effect of over 55% in size
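Chicken DT40 Tdp1-/- cells stably complemented with human TDP1 were seeded at 400 cells/well in medium containing 20 nM camptothecin, exposed to pin-transferred compounds, and grown at 37 °C for at least 48 hr. Viability was read as ATP luminescence.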
* = called active by the depositor; ? = inconclusive; nt = no result shown. Unless noted, calls follow the shape of the dose curve; as a rule, active = well fitted inhibition curve with a large enough effect; inconclusive = small, poorly fitted or top-dose-only effect; inactive = flat fitted curve, though single readings scatter.

SMILES	DRD3 antagonist	IL-1B inflam inh	ClpP mod	TDP1 cell noCPT	D3 ag	TDP1 cell CPT
COc1ccc(-n2c(=O)c3c(c4cc(OC)ccc4n3C)n(CCC(C)C)c2=O)cc1	nt	nt	4%	-29%	-10	-26%
CC(OC(=O)CCc1nc2ccccc2c(=O)[nH]1)C(=O)Nc1ncc(Cl)cc1Cl (stereo not given)	-2	-77*	nt	-5%	-7	-21%
CC(C)(C)c1ccc(C(=O)N2CCC2(C)C(=O)NS(=O)(=O)c2ccc(C#N)cc2)cc1 (stereo not given)	0	5	-1%	3%	-24	-8%
COc1ccc(NS(=O)(=O)c2cc(NC(=O)c3ccco3)ccc2N2CCCCC2)cc1	?	0	-6%	18µM*	-10	?
CCC(=O)Nc1ccc2c(c1)N(C(C)=O)c1ccccc1CC2	?	-10	-1%	-4%	-5	-7%
CC1(C)CC(NC(=O)c2ccccc2)CC(C)(C)N1	-23	-20	-1%	-9%	-2	0%
COc1ccc(-n2c(-c3ccco3)nc3c(cnn3-c3ccccc3C)c2=O)cc1	0	33	-1%	23µM*	5	?
COC[C@H]1CCCN1c1ccc2c(c1)O[C@H](COCc1ccccc1)CN([C@H](C)c1ccccc1)S2(=O)=O	5	49	-24%	18µM*	4	?
C=CCN(CC=C)CC(O)Cn1c2ccccc2c2ccccc21 (stereo not given)	7	-74*	-5%	23µM*	5	?
O=C(COC(=O)Cc1ccccc1F)NNC(=O)c1ccc([N+](=O)[O-])cc1	-13	-1	nt	-11%	-1	-10%
N#CCCn1c(=O)c(-c2ccc(Cl)cc2)nc2cnc(OCc3ccccc3)nc21	nt	nt	nt	-3%	nt	-13%
Cc1c(C(=O)Nc2cc(F)cc(F)c2)cnn1-c1ccccc1	-3	-18	-1%	12µM*	2	13µM*
COc1ccc(C(=O)Nc2cccc(-c3cn4ccsc4n3)c2)c(OC)c1	nt	nt	-17%	6.5µM*	63*	5.2µM*
COc1cc(C(=O)NCC(c2ccco2)N2CCc3ccccc3C2)cc(OC)c1OC (stereo not given)	-7	-2	?	?	-4	?
c1ccc(OCc2nn3c(-c4n[nH]c5c4CCC5)nnc3s2)cc1	-52*	-11	-2%	?	7	?
COc1cccc(NC(=S)N(CCCN2CCC(C)CC2)Cc2cccs2)c1	-84*	-23	-3%	?	-41	-27%
Cc1cccc(-n2ncc3c(NCc4cccnc4)ncnc32)c1	1	-11	5%	?	1	?
C=CCn1c(-c2ccc(C)cc2)nc2ccccc21	-10	-17	7.1µM*	21µM*	0	15µM*
COc1ccc(OC)c(CCNC(=O)CCC(=O)N2CCOc3ccc(C)cc32)c1	-11	-23	1%	?	-3	23µM*
CCCCc1nn2c(=O)cc(COC(=O)CNC(=O)COc3ccc(C)cc3)nc2s1	nt	nt	-3%	7%	4	3%
O=C(/C=C/c1ccco1)NCc1ccccn1	-8	-11	-2%	?	0	-19%
Cc1cc(C)cc(C(=O)Nc2ccc(-c3nc4ncccc4o3)cc2)c1	nt	nt	4%	?	-3	21µM*
CCc1noc(C)c1C(=O)N(CC)c1nc2c(C)cccc2s1	-9	3	nt	18µM*	1	?
